According to article PMC7862700, “An all-to-all approach to the identification of sequence-specific readers for epigenetic DNA modifications on cytosine”:

Key:
Assay in all cases: DAPPL (digital affinity profiling via proximity ligation, sequencing); 10 mM Tris-HCl pH 7.5, 50 mM NaCl, 1 mM DTT, 4% glycerol, room temperature, 30 min; GST-TFs on glutathione beads, 16-mer random dsDNA library, 0.1% formaldehyde crosslink after washing; high values mean tight binding
FLI1 = target: T1, FLI1 (Homo sapiens, UniProt Q01543 1-452); details: protein: recombinant; tags: N-terminal GST; dsDNA, one strand shown
T1 sequence: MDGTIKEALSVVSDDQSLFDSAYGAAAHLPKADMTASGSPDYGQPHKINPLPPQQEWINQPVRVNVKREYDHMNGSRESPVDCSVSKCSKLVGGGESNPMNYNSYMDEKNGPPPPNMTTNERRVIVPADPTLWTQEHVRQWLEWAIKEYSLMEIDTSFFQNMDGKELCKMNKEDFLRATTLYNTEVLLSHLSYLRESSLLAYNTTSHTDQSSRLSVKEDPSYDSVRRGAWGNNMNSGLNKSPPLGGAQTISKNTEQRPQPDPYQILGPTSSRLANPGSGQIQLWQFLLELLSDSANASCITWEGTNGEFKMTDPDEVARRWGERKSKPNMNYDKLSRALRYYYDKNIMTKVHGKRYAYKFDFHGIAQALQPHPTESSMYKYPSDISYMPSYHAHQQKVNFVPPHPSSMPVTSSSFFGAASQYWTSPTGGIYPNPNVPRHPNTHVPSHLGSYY
In short: (§1)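 Binding signal is each hexamer's read frequency for a factor divided by its frequency in the tag-only sample. The factors were GST-fused human transcription factors from yeast, captured on glutathione beads, DNA-barcoded and pooled with that sample. Pools were incubated with 200 nmole of a random double-stranded 16-mer DNA library in Tris/NaCl/DTT/glycerol buffer at room temperature for 30 min, then washed, crosslinked with 0.1% formaldehyde, proximity-ligated with BsaI/T4 ligase (1 h, 37 °C), PCR-amplified and sequenced on an Illumina NextSeq500.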

ELK1 = target: T2, ELK1 (Homo sapiens, UniProt P19419 1-428); details: protein: recombinant; tags: N-terminal GST; dsDNA, one strand shown
T2 sequence: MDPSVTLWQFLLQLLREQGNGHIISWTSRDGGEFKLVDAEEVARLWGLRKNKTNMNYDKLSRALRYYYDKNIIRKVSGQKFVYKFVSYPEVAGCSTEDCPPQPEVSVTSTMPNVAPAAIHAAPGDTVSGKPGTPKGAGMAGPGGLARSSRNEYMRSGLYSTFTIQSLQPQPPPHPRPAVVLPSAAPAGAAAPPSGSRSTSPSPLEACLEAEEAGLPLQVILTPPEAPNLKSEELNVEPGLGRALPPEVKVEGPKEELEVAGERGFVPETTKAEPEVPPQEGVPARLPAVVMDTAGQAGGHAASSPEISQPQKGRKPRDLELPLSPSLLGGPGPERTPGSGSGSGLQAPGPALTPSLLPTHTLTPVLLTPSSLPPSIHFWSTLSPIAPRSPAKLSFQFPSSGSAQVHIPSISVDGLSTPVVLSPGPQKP
In short: as §1

GABPA = target: T3, GABPA (Homo sapiens, UniProt Q06546 1-454); details: protein: recombinant; tags: N-terminal GST; dsDNA, one strand shown
T3 sequence: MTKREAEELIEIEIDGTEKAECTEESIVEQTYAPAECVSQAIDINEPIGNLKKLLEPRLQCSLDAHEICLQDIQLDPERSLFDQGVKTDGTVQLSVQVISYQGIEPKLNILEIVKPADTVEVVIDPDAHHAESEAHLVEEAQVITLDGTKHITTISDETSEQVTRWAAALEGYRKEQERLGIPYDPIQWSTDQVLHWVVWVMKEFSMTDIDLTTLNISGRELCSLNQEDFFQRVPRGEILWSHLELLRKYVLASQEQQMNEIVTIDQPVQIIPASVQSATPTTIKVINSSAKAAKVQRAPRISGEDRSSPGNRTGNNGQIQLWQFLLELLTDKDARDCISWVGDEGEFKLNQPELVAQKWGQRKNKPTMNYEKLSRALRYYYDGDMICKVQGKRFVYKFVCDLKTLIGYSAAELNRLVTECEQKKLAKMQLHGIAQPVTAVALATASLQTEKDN
In short: as §1

ERG = target: T4, ERG (Homo sapiens, UniProt P11308 1-479); details: protein: recombinant; tags: N-terminal GST; dsDNA, one strand shown
T4 sequence: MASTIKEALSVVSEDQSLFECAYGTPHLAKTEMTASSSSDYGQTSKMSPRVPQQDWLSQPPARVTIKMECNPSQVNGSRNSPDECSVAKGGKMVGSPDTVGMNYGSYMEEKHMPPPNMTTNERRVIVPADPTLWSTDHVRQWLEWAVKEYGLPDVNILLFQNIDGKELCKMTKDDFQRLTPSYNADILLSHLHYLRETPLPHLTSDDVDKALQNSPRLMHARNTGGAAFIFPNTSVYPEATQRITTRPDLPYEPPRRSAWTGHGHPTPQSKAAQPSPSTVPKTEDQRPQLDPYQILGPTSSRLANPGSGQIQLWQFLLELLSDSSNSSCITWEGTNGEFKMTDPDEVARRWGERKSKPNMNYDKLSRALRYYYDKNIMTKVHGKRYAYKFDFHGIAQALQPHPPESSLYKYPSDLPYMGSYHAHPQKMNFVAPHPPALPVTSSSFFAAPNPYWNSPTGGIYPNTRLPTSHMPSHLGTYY
In short: as §1

ELF1 = ELF1 (Homo sapiens, UniProt P32519 1-619); details: protein: recombinant; tags: N-terminal GST; dsDNA, one strand shown
Sequence of ELF1 (P32519 whole entry): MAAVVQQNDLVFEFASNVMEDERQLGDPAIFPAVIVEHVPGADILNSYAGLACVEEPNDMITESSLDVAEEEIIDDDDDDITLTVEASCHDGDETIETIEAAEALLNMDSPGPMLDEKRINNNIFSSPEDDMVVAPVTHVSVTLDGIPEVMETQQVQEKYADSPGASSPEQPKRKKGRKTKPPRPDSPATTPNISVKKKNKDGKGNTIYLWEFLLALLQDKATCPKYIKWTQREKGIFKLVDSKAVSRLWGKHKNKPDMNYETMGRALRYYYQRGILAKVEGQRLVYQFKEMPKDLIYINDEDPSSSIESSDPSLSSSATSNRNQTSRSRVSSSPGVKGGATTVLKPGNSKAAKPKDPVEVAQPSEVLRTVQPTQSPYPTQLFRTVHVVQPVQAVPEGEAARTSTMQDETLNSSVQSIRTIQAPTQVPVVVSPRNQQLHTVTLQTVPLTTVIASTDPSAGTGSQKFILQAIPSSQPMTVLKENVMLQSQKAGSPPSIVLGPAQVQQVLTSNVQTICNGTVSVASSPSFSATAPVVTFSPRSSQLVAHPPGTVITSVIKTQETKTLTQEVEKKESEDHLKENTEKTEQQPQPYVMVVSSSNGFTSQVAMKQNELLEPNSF
In short: as §1

EHF = target: T5, EHF (Homo sapiens, UniProt Q9NZC4 1-300); details: protein: recombinant; tags: N-terminal GST; dsDNA, one strand shown
T5 sequence: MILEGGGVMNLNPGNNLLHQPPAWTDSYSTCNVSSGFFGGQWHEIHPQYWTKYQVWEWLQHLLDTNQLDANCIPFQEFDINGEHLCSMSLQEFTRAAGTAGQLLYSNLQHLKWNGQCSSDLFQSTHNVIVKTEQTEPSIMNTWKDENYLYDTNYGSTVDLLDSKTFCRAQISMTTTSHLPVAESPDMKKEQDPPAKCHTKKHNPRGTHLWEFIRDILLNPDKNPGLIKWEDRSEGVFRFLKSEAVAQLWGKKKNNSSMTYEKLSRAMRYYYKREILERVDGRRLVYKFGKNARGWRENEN
In short: as §1

SPI1 = SPI1 (Homo sapiens, UniProt P17947 1-270); details: protein: recombinant; tags: N-terminal GST; dsDNA, one strand shown
In short: as §1

SPIB = SPIB (Homo sapiens, UniProt Q01892 1-262); details: protein: recombinant; tags: N-terminal GST; dsDNA, one strand shown
Sequence of SPIB (Q01892 whole entry): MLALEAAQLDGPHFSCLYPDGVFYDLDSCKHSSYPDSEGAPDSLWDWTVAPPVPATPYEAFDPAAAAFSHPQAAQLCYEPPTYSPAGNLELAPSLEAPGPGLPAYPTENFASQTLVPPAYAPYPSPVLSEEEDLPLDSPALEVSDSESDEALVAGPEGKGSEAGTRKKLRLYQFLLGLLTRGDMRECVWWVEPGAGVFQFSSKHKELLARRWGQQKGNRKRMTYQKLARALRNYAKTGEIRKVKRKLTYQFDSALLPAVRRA
In short: as §1

ELK3 = target: T6, ELK3 (Homo sapiens, UniProt P41970 1-407); details: protein: recombinant; tags: N-terminal GST; dsDNA, one strand shown
T6 sequence: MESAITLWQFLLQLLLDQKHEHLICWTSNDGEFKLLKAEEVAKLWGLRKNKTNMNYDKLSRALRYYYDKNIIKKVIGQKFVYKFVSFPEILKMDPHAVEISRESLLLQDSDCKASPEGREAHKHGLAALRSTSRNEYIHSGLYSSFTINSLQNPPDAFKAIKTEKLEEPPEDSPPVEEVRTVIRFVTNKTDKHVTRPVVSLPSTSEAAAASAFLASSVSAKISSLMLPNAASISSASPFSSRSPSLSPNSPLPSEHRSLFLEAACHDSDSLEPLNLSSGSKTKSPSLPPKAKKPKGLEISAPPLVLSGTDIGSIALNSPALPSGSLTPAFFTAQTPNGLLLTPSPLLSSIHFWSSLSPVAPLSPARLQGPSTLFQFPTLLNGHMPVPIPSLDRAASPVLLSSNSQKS
In short: as §1

FEV = target: T7, FEV (Homo sapiens, UniProt Q99581 1-238); details: protein: recombinant; tags: N-terminal GST; dsDNA, one strand shown
T7 sequence: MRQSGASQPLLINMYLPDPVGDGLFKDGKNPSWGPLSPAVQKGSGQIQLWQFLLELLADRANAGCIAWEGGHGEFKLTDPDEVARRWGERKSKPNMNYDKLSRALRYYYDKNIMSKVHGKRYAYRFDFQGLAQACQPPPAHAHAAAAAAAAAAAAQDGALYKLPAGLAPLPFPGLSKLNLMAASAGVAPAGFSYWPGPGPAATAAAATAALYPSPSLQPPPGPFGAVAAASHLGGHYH
In short: as §1

ETV5 = ETV5 (Homo sapiens, UniProt P41161 1-510); details: protein: recombinant; tags: N-terminal GST; dsDNA, one strand shown
Sequence of ETV5 (P41161 whole entry): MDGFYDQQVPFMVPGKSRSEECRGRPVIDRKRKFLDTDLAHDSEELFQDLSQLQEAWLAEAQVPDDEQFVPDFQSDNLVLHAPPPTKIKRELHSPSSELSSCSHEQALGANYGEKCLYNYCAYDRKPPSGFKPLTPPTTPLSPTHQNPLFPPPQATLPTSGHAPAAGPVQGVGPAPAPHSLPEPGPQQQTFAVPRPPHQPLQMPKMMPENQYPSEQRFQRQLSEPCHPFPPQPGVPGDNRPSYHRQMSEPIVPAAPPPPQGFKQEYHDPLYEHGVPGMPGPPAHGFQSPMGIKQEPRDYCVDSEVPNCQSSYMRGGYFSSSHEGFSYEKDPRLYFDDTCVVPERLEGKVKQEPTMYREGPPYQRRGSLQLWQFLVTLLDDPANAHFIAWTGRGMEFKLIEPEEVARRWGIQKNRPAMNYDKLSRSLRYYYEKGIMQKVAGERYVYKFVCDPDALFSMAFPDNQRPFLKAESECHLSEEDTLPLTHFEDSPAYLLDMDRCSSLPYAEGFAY
In short: as §1

HSF1 = HSF1 (Homo sapiens, UniProt Q00613 1-529); details: protein: recombinant; tags: N-terminal GST; chain copies: 3; dsDNA, one strand shown
Sequence of HSF1 (Q00613 whole entry): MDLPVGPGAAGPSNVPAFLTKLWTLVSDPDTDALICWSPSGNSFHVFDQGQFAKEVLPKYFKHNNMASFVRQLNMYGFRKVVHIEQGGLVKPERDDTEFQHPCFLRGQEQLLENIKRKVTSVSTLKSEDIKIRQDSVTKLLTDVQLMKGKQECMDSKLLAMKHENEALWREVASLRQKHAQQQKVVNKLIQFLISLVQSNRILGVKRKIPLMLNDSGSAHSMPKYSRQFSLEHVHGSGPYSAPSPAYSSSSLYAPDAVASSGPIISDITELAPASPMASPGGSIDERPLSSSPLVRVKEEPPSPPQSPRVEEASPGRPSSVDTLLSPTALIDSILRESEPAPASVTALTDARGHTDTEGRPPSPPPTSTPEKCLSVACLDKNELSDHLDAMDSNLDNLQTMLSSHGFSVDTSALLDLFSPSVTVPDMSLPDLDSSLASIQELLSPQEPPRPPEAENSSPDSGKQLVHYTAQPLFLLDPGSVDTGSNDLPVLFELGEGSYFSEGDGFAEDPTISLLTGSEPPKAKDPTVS
In short: as §1

SPIC = target: T8, SPIC (Homo sapiens, UniProt Q8N5J4 1-248); details: protein: recombinant; tags: N-terminal GST; dsDNA, one strand shown
T8 sequence: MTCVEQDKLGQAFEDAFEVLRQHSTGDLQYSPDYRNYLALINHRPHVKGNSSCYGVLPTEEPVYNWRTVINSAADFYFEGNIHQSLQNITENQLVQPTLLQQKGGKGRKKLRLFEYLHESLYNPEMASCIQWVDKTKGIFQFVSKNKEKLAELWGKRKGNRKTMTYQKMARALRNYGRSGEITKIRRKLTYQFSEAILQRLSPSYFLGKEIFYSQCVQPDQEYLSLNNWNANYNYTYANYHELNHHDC
In short: as §1

ELF4 = ELF4 (Homo sapiens, UniProt Q99607 1-663); details: protein: recombinant; tags: N-terminal GST; dsDNA, one strand shown
Sequence of ELF4 (Q99607 whole entry): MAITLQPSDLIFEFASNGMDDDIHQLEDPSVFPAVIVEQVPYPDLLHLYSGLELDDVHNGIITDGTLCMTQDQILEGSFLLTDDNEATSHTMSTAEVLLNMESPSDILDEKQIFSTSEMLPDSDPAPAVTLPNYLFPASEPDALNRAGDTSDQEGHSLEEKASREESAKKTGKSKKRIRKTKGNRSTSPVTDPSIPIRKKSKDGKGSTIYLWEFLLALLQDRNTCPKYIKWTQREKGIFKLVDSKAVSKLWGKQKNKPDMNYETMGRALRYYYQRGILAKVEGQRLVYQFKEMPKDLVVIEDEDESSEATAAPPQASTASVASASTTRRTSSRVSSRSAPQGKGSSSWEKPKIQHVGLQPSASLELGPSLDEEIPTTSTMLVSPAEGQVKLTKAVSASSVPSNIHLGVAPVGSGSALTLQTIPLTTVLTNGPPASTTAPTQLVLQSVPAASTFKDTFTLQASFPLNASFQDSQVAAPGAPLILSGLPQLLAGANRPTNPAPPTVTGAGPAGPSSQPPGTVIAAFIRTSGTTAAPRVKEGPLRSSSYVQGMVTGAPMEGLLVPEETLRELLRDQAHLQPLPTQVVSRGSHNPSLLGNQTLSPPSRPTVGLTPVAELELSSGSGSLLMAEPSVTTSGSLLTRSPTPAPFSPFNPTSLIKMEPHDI
In short: as §1

ELK4 = target: T9, ELK4 (Homo sapiens, UniProt P28324-2 1-405); details: protein: recombinant; tags: N-terminal GST; dsDNA, one strand shown
T9 sequence: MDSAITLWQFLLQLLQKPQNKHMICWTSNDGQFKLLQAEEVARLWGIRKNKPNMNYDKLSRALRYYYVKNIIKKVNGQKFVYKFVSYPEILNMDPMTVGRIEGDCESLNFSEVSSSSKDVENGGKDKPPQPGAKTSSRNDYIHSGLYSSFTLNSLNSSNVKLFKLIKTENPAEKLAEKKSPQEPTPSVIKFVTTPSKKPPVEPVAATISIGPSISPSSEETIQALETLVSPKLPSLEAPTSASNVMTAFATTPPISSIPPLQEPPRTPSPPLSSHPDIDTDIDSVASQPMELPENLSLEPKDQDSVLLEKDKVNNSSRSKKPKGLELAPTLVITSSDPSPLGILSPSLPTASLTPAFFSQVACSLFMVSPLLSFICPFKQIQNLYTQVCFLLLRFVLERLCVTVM
In short: as §1

ETV2 = target: T10, ETV2 (Homo sapiens, UniProt O00321 1-342); details: protein: recombinant; tags: N-terminal GST; dsDNA, one strand shown
T10 sequence: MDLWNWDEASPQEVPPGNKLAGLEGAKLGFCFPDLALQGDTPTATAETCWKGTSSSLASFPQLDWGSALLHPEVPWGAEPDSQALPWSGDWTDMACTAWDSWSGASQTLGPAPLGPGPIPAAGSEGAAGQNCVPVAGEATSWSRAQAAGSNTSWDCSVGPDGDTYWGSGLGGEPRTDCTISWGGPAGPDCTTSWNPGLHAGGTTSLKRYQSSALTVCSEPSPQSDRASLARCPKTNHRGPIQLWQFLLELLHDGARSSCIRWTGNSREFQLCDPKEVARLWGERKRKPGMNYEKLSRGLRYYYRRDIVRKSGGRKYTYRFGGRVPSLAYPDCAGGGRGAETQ
In short: as §1

ELF3 = target: T11, ELF3 (Homo sapiens, UniProt P78545 1-371); details: protein: recombinant; tags: N-terminal GST; dsDNA, one strand shown
T11 sequence: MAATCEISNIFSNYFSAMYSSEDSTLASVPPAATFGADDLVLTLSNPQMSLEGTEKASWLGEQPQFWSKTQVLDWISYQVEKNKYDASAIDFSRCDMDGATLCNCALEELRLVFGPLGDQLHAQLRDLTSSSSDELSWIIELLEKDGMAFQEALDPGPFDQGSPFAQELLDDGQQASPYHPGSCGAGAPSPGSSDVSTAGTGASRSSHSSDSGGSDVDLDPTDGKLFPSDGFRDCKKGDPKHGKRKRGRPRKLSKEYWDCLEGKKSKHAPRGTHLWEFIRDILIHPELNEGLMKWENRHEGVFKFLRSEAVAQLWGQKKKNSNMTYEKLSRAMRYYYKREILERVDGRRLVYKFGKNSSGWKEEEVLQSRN
In short: as §1

CRX = CRX (Homo sapiens, UniProt O43186 1-299); details: protein: recombinant; tags: N-terminal GST; dsDNA, one strand shown
Sequence of CRX (O43186 whole entry): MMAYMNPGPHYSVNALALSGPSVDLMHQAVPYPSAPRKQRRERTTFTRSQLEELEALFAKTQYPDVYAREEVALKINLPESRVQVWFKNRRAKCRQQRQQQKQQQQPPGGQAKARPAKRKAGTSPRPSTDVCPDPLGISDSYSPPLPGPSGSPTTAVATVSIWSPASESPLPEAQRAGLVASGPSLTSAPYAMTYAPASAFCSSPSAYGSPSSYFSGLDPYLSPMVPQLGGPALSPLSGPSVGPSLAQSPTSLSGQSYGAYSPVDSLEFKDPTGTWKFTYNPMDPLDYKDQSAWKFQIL
In short: as §1

ETV1 = ETV1 (Homo sapiens, UniProt P50549 1-477); details: protein: recombinant; tags: N-terminal GST; dsDNA, one strand shown
Sequence of ETV1 (P50549 whole entry): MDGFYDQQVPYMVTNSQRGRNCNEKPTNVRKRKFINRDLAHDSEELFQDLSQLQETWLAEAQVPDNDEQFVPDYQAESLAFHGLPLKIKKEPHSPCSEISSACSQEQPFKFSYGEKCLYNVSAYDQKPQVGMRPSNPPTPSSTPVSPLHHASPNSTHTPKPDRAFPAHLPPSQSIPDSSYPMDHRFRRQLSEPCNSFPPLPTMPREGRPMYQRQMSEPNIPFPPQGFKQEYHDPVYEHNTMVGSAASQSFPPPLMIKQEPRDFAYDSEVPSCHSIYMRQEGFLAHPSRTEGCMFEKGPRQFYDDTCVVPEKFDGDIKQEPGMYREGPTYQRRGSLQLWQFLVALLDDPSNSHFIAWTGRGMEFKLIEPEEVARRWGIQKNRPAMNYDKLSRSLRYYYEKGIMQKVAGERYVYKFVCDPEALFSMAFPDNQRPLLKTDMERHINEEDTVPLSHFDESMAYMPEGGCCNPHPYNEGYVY
In short: as §1

CCGCAC
binding signal (FLI1): 1.45 fold enrichment (6-mer frequency, TF over GST control) | binding signal (ELK1): 1.45 fold enrichment (6-mer frequency, TF over GST control) | binding signal (GABPA): 1.5 fold enrichment (6-mer frequency, TF over GST control) | binding signal (ERG): 1.42 fold enrichment (6-mer frequency, TF over GST control) | binding signal (ELF1): 1.55 fold enrichment (6-mer frequency, TF over GST control) | binding signal (EHF): 1.5 fold enrichment (6-mer frequency, TF over GST control) | binding signal (SPI1): 1.52 fold enrichment (6-mer frequency, TF over GST control) | binding signal (SPIB): 1.41 fold enrichment (6-mer frequency, TF over GST control) | binding signal (ELK3): 1.52 fold enrichment (6-mer frequency, TF over GST control) | binding signal (FEV): 1.42 fold enrichment (6-mer frequency, TF over GST control) | binding signal (ETV5): 1.4 fold enrichment (6-mer frequency, TF over GST control) | binding signal (HSF1): 1.13 fold enrichment (6-mer frequency, TF over GST control) | binding signal (SPIC): 1.27 fold enrichment (6-mer frequency, TF over GST control) | binding signal (ELF4): 1.5 fold enrichment (6-mer frequency, TF over GST control) | binding signal (ELK4): 1.3 fold enrichment (6-mer frequency, TF over GST control) | binding signal (ETV2): 1.39 fold enrichment (6-mer frequency, TF over GST control) | binding signal (ELF3): 1.39 fold enrichment (6-mer frequency, TF over GST control) | binding signal (CRX): 1.02 fold enrichment (6-mer frequency, TF over GST control) | binding signal (ETV1): 1.47 fold enrichment (6-mer frequency, TF over GST control)
